Activity calls are given as the source filed them.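 How the source made its calls, unless noted: active means inhibition at or above 50% at 10 µM; inactive means inhibition below 50%.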

The nature of test [1]: inhibitors of TNFa-induced NFkB p65 translocation, primary screen, imaging, HUVEC, MLSMR starter and 10KST1 sets (AID 438;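 active means inhibition above 20% together with a positive visual image hit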;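 further: compound added about 3h40 before a 20 min TNFalpha stimulation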;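 on inhibition: signal is the nuclear over cytoplasmic p65 intensity ratio per well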). The settings on record: HUVEC TNFa-induced p65 nuclear translocation; cell count: measured here: nuclei count (cytotoxicity indicator), at 2.08 µM; inhibition: at 2 µM, stronger effect = higher value, 0% TNFa-plus-vehicle, 100% no-TNFa wells.
Test [2] in a line: inhibitors of mutant huntingtin aggregation, primary screen, imaging, exon1htt(103Q)mCFP cells, high-content imaging (AID 483;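 active means visual image review flags a hit and inhibition of aggregation exceeds 20%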;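 further: compound exposure lasted 3 days before fixation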;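 on nuclei count: percent of the per-plate median nuclei count of sample wells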). The settings on record: exon1htt(103Q)mCFP cell line, aggregate imaging, at 2 µM; inhibition of aggregation: stronger effect = higher value; nuclei count: measured here: cell count, toxicity.
Test [3] in a line: inhibitors of E-selectin induction by TNFa, primary screen, imaging, HUVEC, immunofluorescence, MLSMR starter and 10KST1 sets (AID 487;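 active means visually confirmed hit in the image check and inhibition above 20%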;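 on inhibition: signal is fraction of cell area covered by stained E-selectin grains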;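 on nuclei count: 100% = median nuclei count of all wells on the same plate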). The settings on record: HUVEC TNFalpha-induced E-selectin immunofluorescence imaging, at 2 µM; inhibition: stronger effect = higher value; nuclei count: measured here: cell number, toxicity.
In test [4] the target is Voltage-gated potassium channel subunit beta-2 (Rattus norvegicus) (UniProt P62483). Description: KvBeta enzyme negative modulators, primary screen, biochemical, NADPH fluorescence (AID 622;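 active means fluorescence slope higher than the sample average by over 3 SD, cut at about -0.22 in these data, passing the limit was not always enough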;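 further: slope of raw intensity against log time taken from 70 to 1610 s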). The following applies: recombinant KvBeta, 4-cyanobenzaldehyde reduction, at 10 µM, stronger effect = higher value.
The target is the same in test [5]. Description: KvBeta positive modulators, primary screen, biochemical, NADPH fluorescence (AID 623;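 active means NADPH fluorescence slope more negative than the mean of all samples by about 3 SD, 99.7% confidence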;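 further: fluorescence intensity change per second fitted from 20 to 320 s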). The settings on record: Recombinant KvBeta, NADPH fluorescence decrease slope, 10 min; at 10 µM; stronger effect = lower value.
Test [6] has as its target Alpha-2C adrenergic receptor (Homo sapiens) (UniProt P18825). Description: modulators of alpha2C/GIRK thallium flux, primary screen, cell-based, HEK293 alpha2C/GIRK1/2 (AID 624;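 active means fluorescence slope after compound addition differing from the mean of all screened samples at 99.7% confidence, in either direction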;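 further: slope of fluorescence ratio to pre-addition baseline per second over 15 to 24 s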). The settings on record: thallium flux BTC fluorescence, at 10 µM, actives lie on both sides.
Test [7] can be described thus: inhibitors of Sendai virus-induced IRF3 signaling, primary screen, TLR/RLR signaling modifier project, cell-based, Sendai virus stimulus, luciferase, 10K MLSCN set (AID 602276).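 Further: firefly luciferase from ISG56 promoter only with Renilla not read in this screen; 0% = Sendai virus plus DMSO and 100% = medium plus DMSO without virus.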 The settings on record: HEK293 RL24 IRF3 luciferase reporter, at 10 µM, stronger effect = higher value. Background: Reporter assays use an easily measured gene product as a stand-in for the process of interest.

A short description of test [8]: inhibitors of poly I:C-induced TLR3 signaling, primary screen, cell-based, poly I:C stimulus, luciferase, 10K MLSCN set (AID 602277;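 active means inhibition of the reporter signal at or above 50%; inactive means inhibition below 50%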). The settings on record: HEK293-TLR3 RL24 IRF3 luciferase reporter, at 10 µM, stronger effect = higher value.

Chain of Voltage-gated potassium channel subunit beta-2 (Rattus norvegicus) (P62483 whole entry, looked up): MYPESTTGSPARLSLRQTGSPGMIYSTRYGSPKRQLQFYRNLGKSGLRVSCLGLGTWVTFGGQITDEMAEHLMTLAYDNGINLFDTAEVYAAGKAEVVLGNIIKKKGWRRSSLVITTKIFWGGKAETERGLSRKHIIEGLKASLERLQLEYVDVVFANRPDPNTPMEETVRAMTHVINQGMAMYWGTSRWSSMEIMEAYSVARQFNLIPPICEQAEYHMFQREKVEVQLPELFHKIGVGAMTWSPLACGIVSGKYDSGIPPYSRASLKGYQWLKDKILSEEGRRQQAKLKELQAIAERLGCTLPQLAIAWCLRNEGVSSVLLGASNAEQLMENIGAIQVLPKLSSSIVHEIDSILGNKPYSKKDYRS
Chain of Alpha-2C adrenergic receptor (Homo sapiens) (P18825 whole entry, looked up): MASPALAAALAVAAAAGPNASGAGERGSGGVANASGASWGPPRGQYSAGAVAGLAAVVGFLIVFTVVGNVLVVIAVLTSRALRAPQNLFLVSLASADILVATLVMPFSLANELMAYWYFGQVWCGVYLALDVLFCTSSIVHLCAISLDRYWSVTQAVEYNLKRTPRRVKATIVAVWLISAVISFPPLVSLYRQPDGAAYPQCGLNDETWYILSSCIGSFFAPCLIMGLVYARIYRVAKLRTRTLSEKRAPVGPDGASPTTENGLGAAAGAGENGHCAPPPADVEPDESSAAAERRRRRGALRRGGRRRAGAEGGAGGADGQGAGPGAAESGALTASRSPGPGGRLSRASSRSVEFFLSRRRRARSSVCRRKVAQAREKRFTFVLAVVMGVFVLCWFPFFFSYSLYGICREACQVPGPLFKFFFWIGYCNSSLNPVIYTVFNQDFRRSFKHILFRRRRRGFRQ

By inhibition is commonly meant the drop in the measured response relative to a control, in per cent. Consider `CCOC(=O)N1CCN(c2nc(-c3ccc(Cl)cc3)cs2)CC1`, for which the cell count in test [1] is 256. The inhibition in test [1] was 7.4% (inactive); in test [3] it was -94.3% (inactive); in test [7], -3.5% (inactive); in test [8], -38.7% (inactive). Further, the inhibition of aggregation in test [2] is 7.8% (inactive). Besides, the nuclei count in test [2] is 80.8%; in test [3], 113%. Besides, the fluorescence slope in test [4] was -0.35 (inactive). The NADPH fluorescence slope in test [5] is -3.8e-05 (inactive). Moreover, in test [6], the slope was 0.00625 (inactive).
On to `O=C(CNS(=O)(=O)c1ccccc1)NCc1ccccn1`, for which the cell count in test [1] turned out to be 707. For the same compound, the inhibition was -2.1% (inactive) in test [1], -25.5% (inactive) in test [3], 20.5% (inactive) in test [7] and 16.3% (inactive) in test [8]. Moreover, the inhibition of aggregation in test [2] is -10.6% (inactive). Further, the results for the nuclei count in test [2] and in test [3] were 106% and 113%, respectively. Besides, the fluorescence slope in test [4] is -0.517 (inactive). Besides, the NADPH fluorescence slope in test [5] was -1.9e-05 (inactive). Further, the slope in test [6] was 0.00515 (inactive).
Consider `CCCCOc1ccc(-c2nnn(C(C)(C)C(=O)OC)n2)cc1`, for which, in test [1], the cell count is 602. The inhibition was -6.3% (inactive) in test [1], 1.6% (inactive) in test [3], -33.8% (inactive) in test [7] and -125% (inactive) in test [8]. In addition, the inhibition of aggregation in test [2] was 7% (inactive). The nuclei count is 67.8% in test [2] and 102% in test [3]. Moreover, the fluorescence slope in test [4] is -0.502 (inactive). Further, the NADPH fluorescence slope in test [5] was -0.00029 (active). In addition, in test [6], the slope was 0.0068 (inactive).
For `Cn1c(=O)[nH]c(=O)c2c1nc(NCCCn1ccnc1)n2Cc1ccccc1`, the cell count in test [1] worked out at 433. The inhibition in test [1] was 0.3% (inactive); in test [3], -46.4% (inactive); in test [7] it was -9.45% (inactive); in test [8], -6.06% (inactive). Further, in test [2], the inhibition of aggregation was -7.8% (inactive). Moreover, the values for the nuclei count in test [2] and in test [3] were 130% and 119%, respectively. Also, the fluorescence slope in test [4] is -0.603 (inactive). Further, the NADPH fluorescence slope in test [5] is -3.4e-05 (inactive). Besides, the slope in test [6] is 0.00342 (inactive).
As to `CCOC(=O)C1C(=O)N(C(=O)c2ccc(OC)cc2)CC1c1ccccc1` (centres undefined), in test [1], the cell count was 423. The inhibition in test [1] is -7.6% (inactive); in test [3], -39.2% (inactive); in test [7] it was 12.3% (inactive); in test [8] it was 22.3% (inactive). Further, the inhibition of aggregation in test [2] is -7.4% (inactive). The nuclei count in test [2] came to 99%; in test [3], 128%. Besides, in test [4], the fluorescence slope was -0.384 (inactive). In test [5], the NADPH fluorescence slope was -0.000151 (inactive). In test [6], the slope was 0.00629 (inactive).
Consider `Cc1ccc(-c2nnc(SC(C)C#N)n2N)cc1` (centres undefined), for which the cell count in test [1] was found to be 516. Further, the inhibition in test [1] was -3.8% (inactive); in test [3], -93.5% (inactive); in test [7] it was 10.4% (inactive); in test [8], 19% (inactive). Besides, in test [2], the inhibition of aggregation was -0.7% (inactive). In addition, the results for the nuclei count in test [2] and in test [3] were 95.1% and 137%, respectively. Further, the fluorescence slope in test [4] was -0.587 (inactive). The NADPH fluorescence slope in test [5] was -3.8e-05 (inactive). Further, in test [6], the slope is 0.00692 (inactive).
With `CC(C)c1ccc(C(O)c2cnc(C(C)C)n2C)cc1` (centres undefined), the cell count in test [1] was found to be 723. Further, the inhibition in test [1] is 6.9% (inactive); in test [3], -93.9% (inactive); in test [7], -10.5% (inactive); in test [8] it was -5.66% (inactive). Further, in test [2], the inhibition of aggregation was -27.2% (inactive). The nuclei count in test [2] worked out at 50.5%; in test [3], 106%. Further, the fluorescence slope in test [4] was -0.552 (inactive). Further, the NADPH fluorescence slope in test [5] was -3.1e-05 (inactive). In addition, the slope in test [6] was 0.00678 (inactive).
As to `CCOc1ccccc1C(=O)NCC(=O)OCC(=O)N1C(C)CCCC1C` (centres undefined), the cell count in test [1] was 683. Besides, the inhibition in test [1] is -3.4% (inactive); in test [3], 26.6% (inactive); in test [7], 11.2% (inactive); in test [8], 17.1% (inactive). Moreover, the inhibition of aggregation in test [2] was -9.7% (inactive). For the same compound, the nuclei count turned out to be 103% in test [2] and 112% in test [3]. For the same compound, the fluorescence slope in test [4] is -0.615 (inactive). In addition, the NADPH fluorescence slope in test [5] is 3e-05 (inactive). Moreover, in test [6], the slope was 0.00593 (inactive).
Regarding `CC(=O)N(CCc1ccccc1C)Cc1cc2cc3c(cc2[nH]c1=O)OCO3`, the cell count in test [1] amounted to 251. Also, the inhibition in test [1] was 12.1% (inactive); in test [3], -68.1% (inactive); in test [7], 8.48% (inactive); in test [8] it was 15.6% (inactive). In test [2], the inhibition of aggregation was 1.2% (inactive). For the same compound, the nuclei count in test [2] was determined as 86.1%; in test [3] it was 116%. Moreover, the fluorescence slope in test [4] was -0.592 (inactive). The NADPH fluorescence slope in test [5] is -6.2e-05 (inactive). Also, the slope in test [6] is 0.00459 (inactive).
For `O=C(Nc1ccc(S(=O)(=O)N2CCCCCC2)cc1)c1ccco1`, the cell count in test [1] came to 355. The inhibition in test [1] is 1.5% (inactive); in test [3], -32.3% (inactive); in test [7], -8.22% (inactive); in test [8], -19.4% (inactive). In test [2], the inhibition of aggregation was 12.9% (inactive). The nuclei count in test [2] stood at 105%; in test [3], 126%. In test [4], the fluorescence slope was -0.434 (inactive). In test [5], the NADPH fluorescence slope was -6.7e-05 (inactive). Besides, the slope in test [6] was 0.00521 (inactive).
On to `Nn1c(SCC(=O)Nc2ccc(S(=O)(=O)N3CCCC3)cc2)nnc1C(F)(F)F`, for which the cell count in test [1] is 704. Also, the inhibition is -3.3% (inactive) in test [1], -33.2% (inactive) in test [3], 9.87% (inactive) in test [7] and 12.8% (inactive) in test [8]. Besides, in test [2], the inhibition of aggregation was -7% (inactive). In addition, the nuclei count in test [2] amounted to 104%; in test [3], 128%. The fluorescence slope in test [4] was -0.504 (inactive). In test [5], the NADPH fluorescence slope was -6.5e-05 (inactive). In test [6], the slope was 0.00607 (inactive).
In the case of `CCC(C)NC(=O)CS(=O)(=O)Cc1nc(-c2cccc(OC)c2)oc1C` (centres undefined), in test [1], the cell count was 638. Besides, the inhibition is -1.3% (inactive) in test [1], -44.8% (inactive) in test [3], 9.35% (inactive) in test [7] and 4.33% (inactive) in test [8]. Also, the inhibition of aggregation in test [2] is -7.7% (inactive). The nuclei count in test [2] came to 99.2%; in test [3], 107%. Further, in test [4], the fluorescence slope is -0.523 (inactive). Besides, the NADPH fluorescence slope in test [5] was 2.7e-05 (inactive). The slope in test [6] was 0.00702 (inactive).
Turning to `O=C(NCCCNC1CCCCC1)c1ccc(/C=N/O)nc1`, the cell count in test [1] was 221. The inhibition is 2% (inactive) in test [1], -97.6% (inactive) in test [3], 7.85% (inactive) in test [7] and 23% (inactive) in test [8]. For the same compound, the inhibition of aggregation in test [2] is -20.6% (inactive). Also, the nuclei count was found to be 67.6% in test [2] and 108% in test [3]. Further, the fluorescence slope in test [4] is -0.62 (inactive). For the same compound, the NADPH fluorescence slope in test [5] is -1.9e-05 (inactive). In test [6], the slope is 0.00681 (inactive).
For `COCCCNC(=O)CC1Oc2ccccc2NC1=O` (centres undefined), the cell count in test [1] is 762. Also, the inhibition in test [1] is 0% (inactive); in test [3], -48.7% (inactive); in test [7], 14.8% (inactive); in test [8] it was 33.9% (inactive). Besides, in test [2], the inhibition of aggregation is 13.4% (inactive). The nuclei count in test [2] is 87.3%; in test [3], 112%. In addition, the fluorescence slope in test [4] was -0.54 (inactive). Also, the NADPH fluorescence slope in test [5] was -5.2e-05 (inactive). Further, the slope in test [6] was 0.00685 (inactive).

Values taken from PubChem BioAssay.
